Screening results as filed in PubChem BioAssay.
miR-122 sensor = blocks miR-122 activity in Huh7 sensor cells. Huh7 miR-122 Renilla luciferase sensor, 48 h; neutral wells = 0, positive control = 100. activation (reporter increase), % at 12.5 µM. hit rate 0.3% among 340,000;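 active = mean replicate activation score at least 90 and every replicate individually at or above 90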;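 note: higher luciferase means less miR-122 activity so hits act as miR-122 inhibitors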
INS-1E GSIS act = primary screen for activators of insulin secretion dependent on glucose, INS-1E cells, GLuc reporter luminescence; INS-1E GLuc reporter insulin secretion, 2-3 h; activation, % at 16.6 µM; hit rate 0.61% among 370,000;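 active = lowest replicate activation of at least 40%, so every replicate reaches that level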
Statin myotox sup = protects C2C12 myotubes from simvastatin toxicity; rescue of ATP level, % at 7.49 µM; hit rate 0.78% among 330,000; ATP luminescence, 48 h; scaled: DMSO 0, geranylgeraniol control 100;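 active = mean ATP rescue above about 67%, or every replicate alone reaching that limit, limit read from the data, passing the limit was not always enough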;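 note: myotubes were challenged with 10 µM simvastatin during compound exposure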
PAX8 reporter = inhibitors of PAX8 transcriptional activity in RMG-I cells. RMG-I TPO-luciferase reporter, SteadyGlo, 24 h. inhibition, % at 12.6 µM. hit rate 1.2% among 360,000. AID 652154;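 active = mean replicate inhibition at least 60% with every replicate also reaching 60%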;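 note: luciferase light reporting Pax8 driven TPO promoter activity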
EWS-Fli block = inhibitors of EWS/Fli oncoprotein transcriptional activity; A673 NR0B1-luciferase reporter, viability-normalised; inhibition, % at 12.6 µM; hit rate 0.67% among 350,000; AID 651661;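 active = mean inhibition of at least 50% after viability correction, with every replicate also passing that limit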;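 note: firefly luciferase signal divided by Alamar Blue viability fluorescence both relative to DMSO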
Env fusion inh = inhibitors of HIV Env-mediated cell fusion | HeLa-JRFL Env/CEM21 cell fusion, luciferase | inhibition, % at 12.3 µM | hit rate 1.1% among 360,000 | AID 651610;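 active = mean replicate inhibition score of at least 50 and every replicate individually at or above 50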
Numbers stand for hits; n = inactive; u = inconclusive; x = no result shown; + = active, no number; [ ] = another dose, or the depositor's remark. Hits are enriched below; roughly 3.1% of the tested compounds scored in any of these assays.

SMILES	miR-122 sensor	INS-1E GSIS act	Statin myotox sup	PAX8 reporter	EWS-Fli block	Env fusion inh
O=C1NC[C@@H](CCCCN2C[C@H](Cc3ccc(O)cc3)N(Cc3ccccc3)C(=O)C2=O)N(CCc2ccc(O)cc2)C1=O	x	n	x	n	n	57
CCC(=O)N(C)C[C@@H]1Oc2ncc(-c3ccccc3F)cc2C(=O)N([C@H](C)CO)C[C@H]1C	n	n	n	x	n	n
Brc1ccc(-c2nn3c(Cc4ccccc4)nnc3s2)o1	n	x	72	x	x	x
COC(=O)C1=C(C)N(Cc2cccc(C(F)(F)F)c2)C(=NCc2ccc(OC)cc2)NC1c1cccc(Cl)c1 (configuration not stated)	x	+	x	n	n	n
Cc1ccc(C(C)C)cc1S(=O)(=O)NCc1ccccn1	283	n	n	n	n	n
CCOc1cccc(CNc2ccc(O)cc2)c1OCc1ccccc1Cl	n	x	108.0	x	x	x
Cc1noc(C)c1NC(=O)N(C)C[C@@H]1Oc2ccc(NC(=O)NC3CCCCC3)cc2CC(=O)N([C@H](C)CO)C[C@@H]1C	n	n	n	x	n	n
CC(C)C[C@H]1CNC(=S)N1CC1CCCN1C[C@H](Cc1ccccc1)N1C[C@H](Cc2ccc(O)cc2)N(CC2CCCCC2)C1=S (some centres not stated)	n	n	n	n	n	n
CCCNC(=O)N[C@@H]1CC[C@H](CCn2cc(C3CC3)nn2)O[C@@H]1CO	x	n	n	n	n	n
CO[C@H]1CN(C)C(=O)c2cc(NC(=O)Nc3cc(F)ccc3F)ccc2OC[C@@H](C)N(C(=O)c2ccccn2)C[C@@H]1C	x	n	n	n	n	n
C[C@@H]1CN([C@H](C)CO)C(=O)c2cc(NC(=O)Nc3cccc4ccccc34)ccc2O[C@@H]1CN(C)CC1CCCCC1	n	n	n	x	70	x
CO[C@@H]1CN(C)C(=O)c2cc(NS(=O)(=O)c3cccc(C)c3)ccc2OC[C@@H](C)NC[C@H]1C	n	n	n	x	n	n
CC(C)CC#Cc1ccc2c(c1)O[C@H](CN(C)Cc1ccccc1)[C@H](C)CN([C@H](C)CO)S2(=O)=O	n	n	x	x	n	n
CCCCOCCCNC(=S)Nc1ccc(S(=O)(=O)N2CCOCC2)cc1	176	n	n	n	n	n
COc1ccc(C(=O)/C=C2/C(=O)Nc3ccccc32)c(OC)c1	x	n	x	n	59	n
CCS(=O)(=O)N1CCCC(C(=O)NCCc2ccc(OC)c(OC)c2)C1 (configuration not stated)	n	x	127.2	x	x	x
CCOC(=O)Nc1nc2ccc(Cn3cccc3)cc2[nH]1	x	n	x	x	51	n
COc1ccc(C(=O)NC(C(=O)NCc2ccccn2)C(C)C)cc1 (configuration not stated)	n	x	136	n	x	n
CN1CCN(C(=O)CSc2nc(-c3ccco3)cc(C(F)(F)F)n2)CC1	n	n	n	n	n	n
C[C@H](CO)N1C[C@H](C)[C@H](CN(C)C(=O)Nc2ccc(C(F)(F)F)cc2)OCCCC[C@H](C)Oc2ccc(NC(=O)CCC(F)(F)F)cc2C1=O	n	n	x	n	n	n
CCC(=O)N1C[C@@H](O)COC[C@H]2O[C@H](CC(=O)N3CCCCC3)CC[C@@H]21	n	n	n	n	n	n
CC(=O)N1CCc2c(sc(NC(=O)c3ccc([N+](=O)[O-])o3)c2C#N)C1	n	n	x	96	n	n
CN1[C@@H]2c3ccc(-c4ccccc4)c(=O)n3C[C@H]1[C@H](CO)[C@H]2C(=O)NC1CCCCC1	n	n	n	n	n	x
C[C@H](CO)N1C[C@H](C)[C@@H](CN(C)Cc2ccc(C(F)(F)F)cc2)Oc2c(NC(=O)CCCCCC(=O)Nc3ccccc3N)cccc2C1=O	x	n	x	69	x	x
CC(C)N(Cc1nc(-c2ccc(Cl)cc2)no1)C(=O)CN(C)S(=O)(=O)c1ccc(Cl)cc1	n	n	n	x	n	x
SMILES	miR-122 sensor	INS-1E GSIS act	Statin myotox sup	PAX8 reporter	EWS-Fli block	Env fusion inh
CCC(=O)Nc1ccc2c(c1)C(=O)N(C)C[C@H](OC)[C@@H](C)CN(Cc1ccncc1)[C@H](C)CO2	x	n	n	n	n	n
Cc1ccc(NC(=O)CO/N=C(\N)c2ccccc2)cc1C	n	x	95.5	n	n	x
O=C(C[C@H]1C[C@@H]2c3cc(NC(=O)C4CCC4)ccc3O[C@@H]2[C@H](CO)O1)NCC(F)(F)F	n	n	n	n	n	n
Cc1ccc(S(=O)(=O)Nc2ccc3c(c2)CC(=O)N([C@H](C)CO)C[C@@H](C)[C@H](CN(C)C(=O)NC(C)C)O3)cc1	n	n	n	n	n	x
C[C@@H]1CN([C@H](C)CO)C(=O)c2cccc(NC(=O)C3CCOCC3)c2O[C@@H]1CN(C)S(=O)(=O)c1ccc(F)cc1	n	n	n	n	n	n
COc1cc(Cn2c(-c3nonc3N)nc3ccccc32)ccc1C	n	x	n	n	x	60.0
Cc1oc2ccc(O)c(CN3CCOCC3)c2c1C(=O)c1ccc(Cl)cc1	n	x	n	x	x	u
COc1cccc(S(=O)(=O)N[C@H]2CC[C@@H](CCNC(=O)Nc3cc(F)ccc3F)O[C@H]2CO)c1	x	n	n	n	n	n
CC(C)c1cn(CC[C@H]2CC[C@H](NC(=O)C3CCCC3)[C@H](CO)O2)nn1	n	n	n	n	n	n
C[C@H]1CN([C@@H](C)CO)S(=O)(=O)c2ccc(C#Cc3ccc(F)cc3)cc2O[C@@H]1CN(C)C(=O)NC1CCCCC1	n	n	n	91	n	n
CC(=O)Nc1cccc(C(=O)/C=C/c2ccc(F)cc2)c1	n	n	n	n	n	n
CCC(=O)N[C@@H]1CC[C@H](CC(=O)NCc2ccccc2OC)O[C@H]1CO	x	n	n	n	n	n
C[C@@H]1CN([C@H](C)CO)C(=O)c2cc(NC(=O)C3CCCCC3)ccc2O[C@@H](C)CCCCO[C@@H]1CN(C)Cc1ccc(C(F)(F)F)cc1	n	n	x	n	n	n
COc1cccc(O)c1CN1CCC(C(=O)Nc2ccc(Oc3cccnc3)cc2)CC1	n	n	n	n	n	n
COc1ccc(S(=O)(=O)Nc2ccc3c(c2)CC(=O)N([C@@H](C)CO)C[C@@H](C)[C@H](CN(C)Cc2ccc(C(=O)Nc4ccccc4N)cc2)O3)cc1	n	n	n	x	n	n
Oc1ccc(C[C@H]2CN([C@@H](Cc3ccc(O)cc3)CN3CCC[C@@H]3CN3C(=S)NC[C@@H]3Cc3ccccc3)C(=S)N2CC2CCCCCC2)cc1	n	x	n	89	n	n
C[C@@H]1CN([C@@H](C)CO)C(=O)Cc2cc(NS(=O)(=O)c3cn(C)cn3)ccc2O[C@@H]1CN(C)S(=O)(=O)c1ccc(F)cc1	n	n	n	x	n	n
Cc1ccc(NC(=O)C2CCC(CNc3c(N4CCC(C)CC4)c(=O)c3=O)CC2)cc1F (configuration not stated)	x	n	x	n	n	58.5
CCN1CCN(c2ccc(NC(=O)c3ccc([N+](=O)[O-])o3)cc2Cl)CC1	x	n	x	83	n	n
C[C@H](CO)N1C[C@H](C)[C@@H](CN(C)CC2CCCCC2)OCCCC[C@H](C)Oc2ccc(NC(=O)Nc3cccc4ccccc34)cc2C1=O	n	n	x	n	n	n
CCOC(=O)N1CCN(C(=O)COc2ccc(S(=O)(=O)NC3CCCCC3)cc2C)CC1	n	n	116	x	x	x
